# Source: PubChem BioAssay AID1159580 (chemical genetic matrix, 2015)
# Where “and” joins values, the source holds several entries; their conditions need not be identical. Equal entries are not always repeated. Hit rate of the full screen: of about 5,500 compounds, about 2,000 (36%) were called active. Another 18% or so got no clear call; they are omitted. Cut-off read from the data, not from the text of the source: active = normalized growth mostly below about 0.91 (no sharp cut-off); inconclusive = no clear call, values can overlap the other calls; inactive = mostly above about 0.92. The list shows a part of the results.
# Test: chemical genetic growth profiling, strain panel (AID 1159580);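 note: tested at 20 µM; growth read once vehicle control cultures reached saturation at 30 °C; 1 = growth at the plate median or of vehicle wells; lower values mean less growth of the strain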
# Conditions: S. cerevisiae deletion strains, growth OD
smiles,measurement,setting,value
COc1c(C)c2c(c(O)c1C/C=C(\C)CCC(=O)O)C(=O)OC2,normalized growth,"locus YAL013W, strain DEP1, stronger effect = lower value",0.84 (active)
same,normalized growth,"locus YAL021C, strain ccr4, stronger effect = lower value",0.556 (active)
same,normalized growth,"locus YAL026C, strain drs2, stronger effect = lower value",0.323 (active)
same,normalized growth,"locus YAL030W, strain snc1, stronger effect = lower value",0.621 (active)
same,normalized growth,"locus YBL061C, strain skt5, stronger effect = lower value",0.712 (active)
same,normalized growth,"locus YBR009C, strain hhf1, stronger effect = lower value",0.417 (active)
same,normalized growth,"locus YBR021W, strain FUR4, stronger effect = lower value",1.07 (inactive)
same,normalized growth,"locus YBR023C, strain chs3, stronger effect = lower value",0.602 (active)
same,normalized growth,"locus YBR171W, strain sec66, stronger effect = lower value",0.945 (inactive)
same,normalized growth,"locus YBR229C, strain ROT2, stronger effect = lower value",0.973 (inactive)
same,normalized growth,"locus YBR231C, strain swc5, stronger effect = lower value",0.386 (active)
same,normalized growth,"locus YBR279W, strain paf1, stronger effect = lower value",0.613 (active)
same,normalized growth,"locus YCL011C, strain gbp2, stronger effect = lower value",0.47 (active)
same,normalized growth,"locus YCL016C, strain dcc1, stronger effect = lower value",0.518 (active)
same,normalized growth,"locus YCL029C, strain bik1, stronger effect = lower value",0.723 (active)
same,normalized growth,"locus YCL069W, strain vba3, stronger effect = lower value",0.395 (active)
same,normalized growth,"locus YCR088W, strain abp1, stronger effect = lower value",0.508 (active)
same,normalized growth,"locus YDL005C, strain med2, stronger effect = lower value",0.915 (inactive)
same,normalized growth,"locus YDL035C, strain GPR1, stronger effect = lower value",0.789 (active)
same,normalized growth,"locus YDL040C, strain nat1, stronger effect = lower value",0.758 (active)
same,normalized growth,"locus YDL074C, strain BRE1, stronger effect = lower value",0.498 (active)
same,normalized growth,"locus YDL101C, strain DUN1, stronger effect = lower value",0.95 (inactive)
same,normalized growth,"locus YDL134C, strain PPH21, stronger effect = lower value",0.876 (active)
same,normalized growth,"locus YDL185W, strain tfp1, stronger effect = lower value",0.185 (active)
same,normalized growth,"locus YDL192W, strain arf1, stronger effect = lower value",0.737 (active)
same,normalized growth,"locus YDR001C, strain nth1, stronger effect = lower value",0.604 (active)
same,normalized growth,"locus YDR069C, strain doa4, stronger effect = lower value",0.713 (active)
same,normalized growth,"locus YDR101C, strain arx1, stronger effect = lower value",0.668 (active)
same,normalized growth,"locus YDR137W, strain rgp1, stronger effect = lower value",0.345 (active)
same,normalized growth,"locus YDR150W, strain NUM1, stronger effect = lower value",0.997 (inactive)
same,normalized growth,"locus YDR159W, strain sac3, stronger effect = lower value",0.401 (active)
same,normalized growth,"locus YDR162C, strain NBP2, stronger effect = lower value",0.77 (active)
same,normalized growth,"locus YDR195W, strain ref2",1.09 (inactive)
same,normalized growth,"locus YDR297W, strain sur2, stronger effect = lower value",0.664 (active)
same,normalized growth,"locus YDR318W, strain mcm21, stronger effect = lower value",0.625 (active)
same,normalized growth,"locus YDR334W, strain swr1, stronger effect = lower value",0.341 (active)
same,normalized growth,"locus YDR335W, strain msn5, stronger effect = lower value",0.549 (active)
same,normalized growth,"locus YDR388W, stronger effect = lower value",0.75 (active)
same,normalized growth,"locus YDR392W, strain spt3, stronger effect = lower value",0.0934 (active)
same,normalized growth,"locus YDR502C, strain sam2, stronger effect = lower value",0.666 (active)
same,normalized growth,"locus YEL003W, strain gim4, stronger effect = lower value",0.539 (active)
same,normalized growth,"locus YEL037C, strain rad23, stronger effect = lower value",0.451 (active)
same,normalized growth,"locus YEL061C, strain CIN8 (second series), stronger effect = lower value",0.368 (active)
same,normalized growth,"locus YEL061C, strain CIN8, stronger effect = lower value",0.863 (active)
same,normalized growth,"locus YER015W, strain faa2, stronger effect = lower value",0.667 (active)
same,normalized growth,"locus YER016W, strain bim1, stronger effect = lower value",0.761 (active)
same,normalized growth,"locus YER110C, stronger effect = lower value",1.02 (inactive)
same,normalized growth,"locus YER111C, strain swi4, stronger effect = lower value",0.662 (active)
same,normalized growth,"locus YER155C, strain BEM2 (second series), stronger effect = lower value",0.363 (active)
same,normalized growth,"locus YER155C, strain BEM2, stronger effect = lower value",0.781 (active)
same,normalized growth,"locus YER167W, strain BCK2, stronger effect = lower value",0.582 (active)
same,normalized growth,"locus YFR010W, strain ubp6, stronger effect = lower value",0.384 (active)
same,normalized growth,"locus YGL078C, strain dbp3, stronger effect = lower value",0.349 (active)
same,normalized growth,"locus YGL086W, strain mad1, stronger effect = lower value",0.759 (active)
same,normalized growth,"locus YGL167C, strain pmr1, stronger effect = lower value",0.666 (active)
same,normalized growth,"locus YGL173C, strain kem1, stronger effect = lower value",0.82 (active)
same,normalized growth,"locus YGL227W, strain vid30, stronger effect = lower value",0.494 (active)
same,normalized growth,"locus YGL240W, strain doc1, stronger effect = lower value",0.95 (inactive)
same,normalized growth,"locus YGL248W, strain PDE1, stronger effect = lower value",0.861 (active)
same,normalized growth,"locus YGL253W, strain hxk2, stronger effect = lower value",0.437 (active)
same,normalized growth,"locus YGR078C, strain PAC10, stronger effect = lower value",0.808 (active)
same,normalized growth,"locus YGR135W, strain pre9, stronger effect = lower value",0.874 (active)
same,normalized growth,"locus YGR229C, strain SMI1, stronger effect = lower value",0.608 (active)
same,normalized growth,"locus YGR252W, strain gcn5, stronger effect = lower value",1.01 (inactive)
same,normalized growth,"locus YHR013C, strain ard1, stronger effect = lower value",0.533 (active)
same,normalized growth,"locus YHR027C, strain rpn1, stronger effect = lower value",0.699 (active)
same,normalized growth,"locus YHR030C, strain SLT2, stronger effect = lower value",0.974 (inactive) and 0.154 (active)
same,normalized growth,"locus YHR079C, strain IRE1 (second series), stronger effect = lower value",0.536 (active)
same,normalized growth,"locus YHR079C, strain IRE1, stronger effect = lower value",0.165 (active)
same,normalized growth,"locus YHR094C, strain hxt1, stronger effect = lower value",0.734 (active)
same,normalized growth,"locus YHR129C, strain ARP1, stronger effect = lower value",0.869 (active)
same,normalized growth,"locus YHR142W, strain chs7, stronger effect = lower value",0.33 (active)
same,normalized growth,"locus YHR200W, strain rpn10, stronger effect = lower value",0.889 (active)
same,normalized growth,"locus YIL066C, strain RNR3, stronger effect = lower value",0.835 (active)
same,normalized growth,"locus YIL073C, strain SPO22, stronger effect = lower value",0.794 (inactive)
same,normalized growth,"locus YIL125W, strain kgd1, stronger effect = lower value",0.238 (active)
same,normalized growth,"locus YIR030C, strain dcg1, stronger effect = lower value",0.745 (active)
same,normalized growth,"locus YJL092W, strain hpr5, stronger effect = lower value",0.505 (active)
same,normalized growth,"locus YJL095W, strain BCK1 (second series), stronger effect = lower value",0.714 (active)
same,normalized growth,"locus YJL095W, strain BCK1, stronger effect = lower value",0.755 (active) and 0.169 (active)
same,normalized growth,"locus YJL115W, strain asf1, stronger effect = lower value",0.593 (active)
same,normalized growth,"locus YJL129C, strain trk1, stronger effect = lower value",0.686 (active)
same,normalized growth,"locus YJL134W, strain LCB3, stronger effect = lower value",0.976 (inactive)
same,normalized growth,"locus YJL154C, strain vps35, stronger effect = lower value",0.596 (active)
same,normalized growth,"locus YJL164C, strain tpk1, stronger effect = lower value",0.469 (active)
same,normalized growth,"locus YJL166W, strain qcr8, stronger effect = lower value",0.641 (active)
same,normalized growth,"locus YJL168C, strain set2, stronger effect = lower value",0.979 (inactive)
same,normalized growth,"locus YJL187C, strain SWE1 (second series), stronger effect = lower value",0.749 (active)
same,normalized growth,"locus YJR043C, strain POL32, stronger effect = lower value",0.906 (inactive)
same,normalized growth,"locus YJR066W, strain TOR1, stronger effect = lower value",0.0708 (active)
same,normalized growth,"locus YJR075W, strain HOC1, stronger effect = lower value",0.772 (active)
